# Experimental data reported in ChEMBL document CHEMBL3988442, “University of Dundee, Small-Polar-MMV Screening Library” (2021).
# About 13,000 (27%) of roughly 48,000 compounds showed an effect of 50% or more. The list shows a part of the results.
# Test system: Wolbachia pipientis
# Test: Anti-Wolbachia Cell-Based Screen
# Assay type: functional
# Set-up: scale not given: in the data most compounds retested in dose-response had high values
# Conditions: 5 µM
row,Structure (SMILES),Percent Effect [%]
1,O=C(CN1CCCC(c2ccn[nH]2)C1)Nc1nc2c(s1)CCCC2 (stereo not drawn),3.48
2,Cn1nnc2c1CCN(Cc1ccccn1)C2COCc1ccccc1.O=C(O)C(F)(F)F.O=C(O)C(F)(F)F (stereo not drawn),-46.38
3,Cc1ccc(-c2ncc(C(=O)N3CCC[C@H](N)C3)c(O)n2)cc1,4.793
4,Cn1nnc2cc(C(=O)NS(=O)(=O)Cc3ccc(F)cc3)ccc21,-12.26
5,COc1ccccc1N1CCC(CNCc2cccc(O)c2)C1 (stereo not drawn),-3.366
6,CCn1c(CN(C)C)nnc1C1CCN(Cc2cccc(F)c2F)CC1,8.209
7,Cc1cccc(CN2CCc3c(CNC(=O)CC#N)nn(C)c3C2)n1.O=C(O)C(F)(F)F,-9.631
8,CN(C)C(=O)[C@H]1C[C@@H]2CN(C(=O)NCC3CCCCC3)C[C@H]1O2,-9.234
9,CCn1ccnc1CN1CCN(CCOc2ccccc2OC)CC1,1.541
10,CO[C@H]1CNC[C@@H]1NC(=O)c1cc(C)nc2ccc(C)cc12,-4.766
11,OC1CCCOC12CCN(c1ncccn1)CC2 (stereo not drawn),8.98
12,Cc1[nH]nc(CCC(=O)NCC2CCN(C3CCCCC3)C2)c1C (stereo not drawn),82.83
13,COc1ccc(C2CC(=O)Nc3c2nc2n3CCCC2)cc1OC (stereo not drawn),9.396
14,CCS(=O)(=O)NC1CCc2c(ccc(=O)n2CC2CC2)C1 (stereo not drawn),2.839
15,CS(=O)(=O)c1nccn1Cc1ccc(F)cc1Cl,-6.222
16,CCN(CC)C(=O)CN(C)Cc1nc2c(cnn2C)c(=O)[nH]1,2.851
17,CCOc1ccc(C(C)Nc2ncnc3c2CCNC3)cc1OCC (stereo not drawn),-5.441
18,CN1CCN(CCc2ncnn2-c2ccc3c(c2)OCO3)CC1,-0.8313
19,CNC(=O)CN1CC[C@H]2CN(C(=O)c3ccc(C)cc3)C[C@H]2C1.O=C(O)C(F)(F)F,117
20,O=C(CCOc1ccc(F)cc1)N1CCCC1Cn1cccn1 (stereo not drawn),126.4
21,CN(Cc1n[nH]c2c1CCCCC2)C(=O)c1cc(-c2cccn2C)n[nH]1,105.6
22,COc1c(CNCc2ccccc2CO)c(C)nn1C,-3.857
23,CSCCC(=O)N1CCC(c2nccn2Cc2cscn2)CC1,-27.24
24,Cc1nn(C)cc1NC(=O)CN1CCC(Oc2cnccn2)CC1,129.5
25,CCCc1n[nH]c(C2CN(C(=O)c3ccc[nH]3)CCO2)n1 (stereo not drawn),125.3
26,Cc1cc(C(=O)N2CCCN(Cc3nccn3C)CC2)no1,89.63

row,Structure (SMILES),Percent Effect [%]
1,CSc1ccc(NCC(=O)NCC(=O)N2CCCC2)cc1F,-3.658
2,CC1(C)CN(Cc2ccncc2)CCS1(=O)=O,93.26
3,NS(=O)(=O)CCNC(=O)c1cc(Br)c2c(c1)OCCO2,3.55
4,O=C(c1cccnc1)N1Cc2ccccc2OCC1Cn1ccnc1 (stereo not drawn),99.63
5,CC(Oc1cc(Cl)cc(Cl)c1)C(=O)NCCC(=O)N(C)C (stereo not drawn),99.28
6,CCN(Cc1cccc(NC(=O)COCCOC)c1)C(C)=O,-8.699
7,Cc1ccc(O)c(CN2CCn3nc(C(=O)N4CCCC4)cc3C2)n1,-10.87
8,COc1ccc(OC)c(CCNC(=O)CCC2CCCO2)c1 (stereo not drawn),18.05
9,CC(=O)N1CCC(c2cccc(-c3cccc(C(=O)O)c3)n2)CC1,150.5
10,Cc1cc(-c2cc(C3CCOC3)c(C#N)c(N)n2)ccc1Cl (stereo not drawn),25.02
11,OC[C@@H](O)CN(CCC(F)(F)F)c1ncc(Cl)cn1,-0.8071
12,Cc1ncc(CNC(=O)Cc2ccc(Cl)cc2)c(C2CCCN2C)n1 (stereo not drawn),-6.333
13,Cn1c(CO)nnc1SCc1c(F)cccc1Br,6.099
14,CCO[C@H]1CC[C@H]2[C@H]1OCCN2C(=O)c1nn(C)c2ccccc12,108.7
15,Cc1nc(C)n(CC(C)C(=O)N2CCC(CN3CCOCC3)CC2)n1 (stereo not drawn),-24.3
16,COCCS(=O)(=O)N1CCN(c2cccc(O)c2)CC1,9.959
17,COc1cnc(CN2CC(=O)N(c3ccc(C)cc3)CC2C)cc1O (stereo not drawn),8.35
18,CN1C[C@@H](NC(=O)C2CC2)C[C@H]1c1nc(-c2cnccn2)no1,-3.142
19,COc1ccc(N2Cc3nc(=O)[nH]n3C2=O)cc1,-10.45
20,Cc1ccc(C)c(C(=O)CN2C(=O)c3ccccc3CS2(=O)=O)c1,-17.22
21,CS(=O)(=O)NCc1noc2c1CN(C(=O)C1CCC1)CC2,102.9
22,Cn1ccc2c(C(=O)NCCCS(C)(=O)=O)cccc21,-9.064
23,CC(=O)NCCC(=O)N(C/C=C/c1ccccc1)CCO,2.612
24,COCCN(C)CCN1CC2(CCN(C(=O)C3CCOC3)CC2)OC1=O (stereo not drawn),-2.366
25,Cn1cc(CN2CCC(c3cc(COc4ccc(Cl)cc4)[nH]n3)C2)cn1 (stereo not drawn),120.4
26,CCN1CCN(C2(C(=O)NC3CCCC3)Cc3ccccc3C2)CC1,34.09

row,Structure (SMILES),Percent Effect [%]
1,Cc1ccc(CNC(=O)NCc2cccnc2N(C)C)s1,-3.895
2,Cc1cc(CNc2ccc(C(=O)N3CCc4ccccc43)cn2)on1,23.63
3,COC(=O)N1CCCC(C(=O)NCCc2c[nH]c3cc(C)ccc23)C1 (stereo not drawn),127.8
4,CCOCC1CN(C(=O)c2cccc(C)n2)Cc2cnn(C)c21 (stereo not drawn),129.5
5,Cc1nc(N2CCOCC2)nc2c1CCN(Cc1ccsc1)CC2.O=C(O)C(F)(F)F,-7.325
6,O=C(NCC1CCN(CCc2ccccc2)C1)c1cc(Cl)c[nH]1 (stereo not drawn),98.65
7,CNC(=O)C1CCCCN1C(=O)c1csc(-c2ccc(C)cc2)n1 (stereo not drawn),-3.515
8,Cc1nc(CN2CCn3cc(CNC(=O)C4CCC4)nc3C2)cs1.O=C(O)C(F)(F)F,-18.19
9,Cc1ccc(NCc2cn3c(n2)CN(Cc2ccoc2)CC3)nn1.O=C(O)C(F)(F)F.O=C(O)C(F)(F)F,8.385
10,Cc1cnn(CC2CN(Cc3nnc(C(C)C)o3)CCO2)c1 (stereo not drawn),101.2
11,c1nc2c(c(C3CC3)n1)CCN(Cc1ccoc1)CC2,-6.028
12,CC(C)NC(=O)c1cc(Br)cc(S(=O)(=O)N2CCOCC2)c1F,-9.649
13,COc1cccc(OCC2CCCN(C(=O)CCCn3cccn3)C2)c1 (stereo not drawn),-37.97
14,N#Cc1cc(NC(=O)c2ccccn2)ccc1N1CCC(O)CC1,-12.43
15,Cc1ccc(N2CCCC(N3CCC4(CC3)OCCO4)C2=O)cc1 (stereo not drawn),-7.017
16,CC(=O)Nc1nc(C2CCN(C(=O)Cc3ccccc3)CC2)cs1,87.03
17,Cc1cc(C)c(CNC(=O)N2CCCC2c2ccccc2)c(=O)[nH]1 (stereo not drawn),10.36
18,CNC(=O)c1cccc(NC(=O)NCc2ccc(SC)cc2)c1C,-19.71
19,Cc1cc(C)n(-c2cc(N3CCN(C(=O)C(C)(C)C)CC3)nc(C)n2)n1,-2.343
20,CCN1CC(C(=O)NCc2nn(CC)c3ccccc23)CCC1=O (stereo not drawn),10.79
21,CC(=O)c1cccc(NC(=O)N(CCO)C2CCc3ccccc32)c1 (stereo not drawn),6.805
22,CC(c1nc(C2CC2)no1)N(C)Cc1cccc(F)c1 (stereo not drawn),12.3
23,Cc1nn(C)c(N(C)C)c1CNCc1ccc(N(C)C)nc1,0.9542
24,CCC(C)(CC(=O)OC)NC(=O)c1ccc2[nH]ccc2c1 (stereo not drawn),-0.3166
25,Cc1cccc2c1cnn2CCCNC(=O)C(C)C,-3.766
26,CSc1ccccc1C(=O)Nc1ccc(OC2CCN(C)CC2)cc1,4.435

row,Structure (SMILES),Percent Effect [%]
1,CN(C)CCN(C)c1cc(N2CCN(c3ccccn3)CC2)ncn1,127.7
2,Nc1nc2nc(C3CCCN(C(=O)c4cnccn4)C3)ccc2s1 (stereo not drawn),126
3,COc1ccc(F)c(CN2CCC(c3cc(O)nc(C)n3)C2)c1.O=C(O)CC(O)(CC(=O)O)C(=O)O (stereo not drawn),-11.82
4,O=C(O)[C@@H]1CN(C(=O)c2ccc3nccnc3c2)C[C@H]1c1ccncc1,-8.549
5,CC(=O)Nc1nc(C(=O)N2CCCC2c2noc(C)n2)cs1 (stereo not drawn),1.192
6,COCCn1ccc(NCc2cc3cc(F)ccc3o2)n1,97.47
7,COCC(=O)N1CCN2C(=O)OC[C@H]2C1,-11.81
8,COc1ccc(OC)c(-n2cnnc2C)c1,-0.7087
9,COCCN1CCN(Cc2ccc(F)c(C)c2)[C@H]2CS(=O)(=O)C[C@H]21,-0.5112
10,Cc1nn(C)c(Cl)c1CNCCOc1ccc2c(c1)OCO2,-10.2
11,CC(CCSc1ccccc1)N1CCN(C(=O)c2cccs2)CC1 (stereo not drawn),0.564
12,COCC(=O)NCC(Cc1cccc(F)c1)n1cccc1 (stereo not drawn),5.07
13,NC(=O)C1CCCN1Cc1ccccc1NC(=O)Cc1cccs1 (stereo not drawn),-13.98
14,Cc1noc(C2CN(S(=O)(=O)C3CC3)Cc3ccnn3C2)n1 (stereo not drawn),-3.92
15,COc1cc(C)nc(N2CCN(C(=O)CCc3ccsc3)CC2)n1,17.96
16,CC(C(=O)NCc1ccc(F)cc1)N(C)CCN1CCOCC1 (stereo not drawn),8.931
17,O=C(CN1CCCC1Cn1cncn1)NCCOc1ccccc1 (stereo not drawn),108.3
18,COc1ccccc1C(C)NC(=O)N1CCN(Cc2ccc(Br)s2)CC1 (stereo not drawn),3.107
19,Cn1cc(NC(=O)NCc2ccsc2)ccc1=O,-5.862
20,Cn1cc(C(=O)N2CCCC(Cc3cnccn3)C2)cn1 (stereo not drawn),110.5
21,CN1CCC(Oc2ccc(-n3ccnc3-c3nccn3C)cc2)CC1,110.4
22,OC1CCN(C2CCN(Cc3cnc(-c4cccs4)nc3)CC2)CC1,3.199
23,CC1(Cc2ccc3c(c2)OCO3)CCCN(S(=O)(=O)N2CCCC2)C1 (stereo not drawn),-20.92
24,COc1cc2cc(C(=O)NC(C)C(=O)O)n(C)c2c(OC)c1OC (stereo not drawn),0.3251
25,Cn1ccnc1CN1CC[C@@H](NS(C)(=O)=O)[C@@H]1Cc1ccccc1.O=C(O)C(F)(F)F,9.127
